Our source for the growth values is PubChem BioAssay (NCI).

About 83,000 compounds went through this panel and 20% of them were active in at least one assay; those are over-represented in the sample as a whole.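 Cell lines were cultured in 96-well plates, exposed to a single compound concentration, and assessed for percent growth 48 hours later.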 Unmarked numbers belong to inactive results. The source made the active and inactive calls. The calls were made as follows: active = growth percent below 10; inactive = the rest.

Some test systems named below: T-47D breast; BT-549 breast; MDA-MB-435 melanoma; SW-620 colon; MCF7 breast; HCT-116 colon; HCC-2998 colon; KM12 colon.
Test in all cases: NCI-60 one-dose screen, 48 h (100 = growth as untreated, 0 = no growth, -100 = all killed)
Holding throughout (conditions): 10 µM unless noted

Regarding `COc1cc(-c2ccc(-c3ccc(C(=N)N)s3)s2)cc(OC)c1OC`, the growth in the experiment on T-47D breast is 39.3%; in the experiment with BT-549 breast, 61.7%; with MDA-MB-435 melanoma, -34.8% (active); in the experiment with SW-620 colon, -15.5% (active); in the experiment on MCF7 breast it was -6.02% (active); with HCT-116 colon it was -21.5% (active). For the same compound, the growth in the experiment with HCC-2998 colon was 49.7%; in the experiment on KM12 colon, 27.7%.
Turning to `C=C(CNCCO)[C@@H]1CC[C@]2(CO)CC[C@]3(C)[C@H](CC[C@@H]4[C@@]5(C)CCC(NCCO)C(C)(C)[C@@H]5CC[C@]43C)[C@@H]12` (stereo not given in full), the growth was 84.4% with T-47D breast; 78.9% with BT-549 breast; 70.2% in the experiment on MDA-MB-435 melanoma; 73.8% with SW-620 colon; 47.4% with MCF7 breast; 44.3% in the experiment with HCT-116 colon. Besides, the growth was 71.7% with HCC-2998 colon and 63.4% with KM12 colon.
With `CC(C)c1nc(N(C)S(C)(=O)=O)nc(-c2ccc(F)cc2)c1/C=C/C(=O)C[C@@H](O)CC(=O)O`, the growth with T-47D breast is 101%; in the experiment with BT-549 breast it was 94.2%; with MDA-MB-435 melanoma, 103%; in the experiment with SW-620 colon it was 108%; in the experiment on MCF7 breast, 97.2%; in the experiment on HCT-116 colon, 91.1%. The figures for the growth in the experiment on HCC-2998 colon and in the experiment with KM12 colon were 98.2% and 97.1%, respectively.
As to `COc1cc(/C=C/c2cc(/C=C/c3ccc(O)c(OC)c3)n(C(=O)Nc3ccc(C)cc3C)n2)ccc1O`, the growth is -22.5% (active) in the experiment with T-47D breast; -33.8% (active) with BT-549 breast; -40.9% (active) in the experiment on MDA-MB-435 melanoma; -10.9% (active) with SW-620 colon; -3.78% (active) with MCF7 breast; 1.48% (active) in the experiment with HCT-116 colon. The growth is 4.28% (active) with HCC-2998 colon and -9.35% (active) with KM12 colon.
Regarding `CSc1nc(CC(C)C)c(C#N)c(=O)n1C`, the growth was 33.4% in the experiment with T-47D breast; 58.8% in the experiment with BT-549 breast; 65.8% in the experiment with MDA-MB-435 melanoma; 63.1% with SW-620 colon; 38.7% in the experiment with MCF7 breast; 60.4% in the experiment on HCT-116 colon. Further, the growth was 79.4% with HCC-2998 colon and 86.5% with KM12 colon.
As for `Cc1[nH]c(C(=O)Nc2ccccc2OC2CCNC2)c(Cl)c1Cl` (stereo not given), the growth with T-47D breast is 83.2%; in the experiment with BT-549 breast it was 88%; in the experiment on MDA-MB-435 melanoma it was 86.4%; in the experiment on SW-620 colon, 79.8%; in the experiment on MCF7 breast, 67.3%; in the experiment on HCT-116 colon, 42.8%. Also, the growth with HCC-2998 colon is 94.4%; in the experiment on KM12 colon, 84.2%.
`CCCNNC(=O)c1ccc(CNC(=O)/C=C/c2ccccc2)cc1`: the growth in the experiment with T-47D breast was 0.925% [2.5 µM] (active); in the experiment with BT-549 breast it was 77.2% [2.5 µM]; in the experiment with MDA-MB-435 melanoma it was 31.8% [2.5 µM]; in the experiment with SW-620 colon, 22.9% [2.5 µM]; in the experiment on MCF7 breast, 30.6% [2.5 µM]; in the experiment on HCT-116 colon, 1.27% [2.5 µM] (active). The results for the growth with HCC-2998 colon and with KM12 colon were 34.2% [2.5 µM] and 47.1% [2.5 µM], respectively.
With `CC1=NC(=S)NC(c2ccccc2)/C1=C1/CC(c2ccccc2O)NN1` (stereo not given), the growth is 100% in the experiment with T-47D breast; 99.6% in the experiment with BT-549 breast; 103% in the experiment with MDA-MB-435 melanoma; 100% with SW-620 colon; 102% with MCF7 breast; 99.6% in the experiment on HCT-116 colon. In addition, the figures for the growth with HCC-2998 colon and with KM12 colon were 113% and 104%, respectively.
With `COc1cccc(CNc2nnc(C)c(C)n2)c1O`, the growth is 94% in the experiment with T-47D breast; 101% in the experiment with BT-549 breast; 111% with MDA-MB-435 melanoma; 109% with SW-620 colon; 97.3% with MCF7 breast; 100% with HCT-116 colon. Further, the results for the growth in the experiment on HCC-2998 colon and in the experiment with KM12 colon were 96.4% and 107%, respectively.
`CCN1C(=O)N(CC)C2C1NN=c1s/c(=C\c3ccc([N+](=O)[O-])cc3)c(=O)n12` (stereo not given): the growth in the experiment on T-47D breast was 23.9%; with BT-549 breast it was 32.7%; in the experiment with MDA-MB-435 melanoma, -23.4% (active); with SW-620 colon, 19.8%; in the experiment on MCF7 breast, 7.6% (active); in the experiment with HCT-116 colon, 7.31% (active). For the same compound, the growth in the experiment on HCC-2998 colon was 11.4%; in the experiment with KM12 colon, 19.6%.
Take `COc1ccc(-c2ccc(-c3ccc(C(=N)N)o3)o2)cc1`: the growth in the experiment on T-47D breast was 26.7%; in the experiment with BT-549 breast it was 59.6%; in the experiment with MDA-MB-435 melanoma it was -65.4% (active); with SW-620 colon, 12.9%; in the experiment on MCF7 breast it was 10.4%; with HCT-116 colon, -5.19% (active). The growth in the experiment with HCC-2998 colon was -48.7% (active); with KM12 colon, 11%.
As for `CN1/C(=C/C=C/c2n(Cc3ccc4ccccc4c3)c(Cl)c(Cl)[n+]2Cc2ccc3ccccc3c2)Oc2ccccc21`, the growth with T-47D breast was -50.2% (active); with BT-549 breast, -84.8% (active); in the experiment on MDA-MB-435 melanoma it was -81.8% (active); in the experiment with SW-620 colon, -79.9% (active); in the experiment with MCF7 breast it was -72.8% (active); in the experiment with HCT-116 colon it was -82.2% (active). Further, the growth in the experiment on HCC-2998 colon was -87.6% (active); in the experiment on KM12 colon, -80.9% (active).
On to `C=C1C(=O)O[C@H]2[C@H]1CC/C(CNC(=O)/C=C/c1cc(OC)c(OC)c(OC)c1)=C\CC[C@@]1(C)O[C@@H]21`, for which the growth in the experiment on T-47D breast is -65% (active); in the experiment on BT-549 breast it was -17.8% (active); in the experiment on MDA-MB-435 melanoma, -60.3% (active); in the experiment on SW-620 colon, -21.6% (active); in the experiment with MCF7 breast it was -8.09% (active); with HCT-116 colon, -65.6% (active). Further, the growth with HCC-2998 colon is -79% (active); with KM12 colon, 38.8%.
In the case of `O=C(Nc1ncc(Cc2ccc(Cl)cc2)s1)c1ccc2c(c1)OCCO2`, the growth was 46.1% with T-47D breast; 38.1% in the experiment on BT-549 breast; 5.85% (active) in the experiment with MDA-MB-435 melanoma; 35.4% in the experiment with SW-620 colon; 10.2% with MCF7 breast; 9.61% (active) in the experiment on HCT-116 colon. The growth is 23.2% with HCC-2998 colon and 12.7% in the experiment on KM12 colon.
Regarding `COc1ccc(/C=C/C(=O)c2ccc(-n3cc(CN4CCN(c5cc6c(cc5F)c(=O)c(C(=O)O)cn6C5CC5)CC4)nn3)cc2)cc1`, the growth was 78.6% with T-47D breast; 65.8% in the experiment on BT-549 breast; 22.2% in the experiment on MDA-MB-435 melanoma; 32.8% in the experiment on SW-620 colon; 13.2% in the experiment on MCF7 breast; -31.3% (active) in the experiment on HCT-116 colon. The growth with HCC-2998 colon was 44%; in the experiment with KM12 colon it was 42.6%.
